Bioassay records (PubChem BioAssay)
The list is a sample of the results.
aSyn 5UTR act: Activators via SNCA 5'UTR binding, MLPCN; alpha-synuclein 5'UTR reporter, activators screen; 300,000 tested, 7.1% active; activity score, % (tested at 7.5 µM), hits read low; in the data active = activity score below about -60%
The depositor's hits bear a star.

Screening COCC(C)NC(=O)c1noc2c1CCc1cc(OC)ccc1-2 (stereo not drawn) returned aSyn 5UTR act -133*.
`Cc1ccccc1N=C1Nc2ccccc2CS1` gave aSyn 5UTR act -134*.
Cc1ccc2nc(-c3ccc(SCC(=O)Nc4nc(C)cs4)nc3)[nH]c2c1 was read as aSyn 5UTR act -247*.
`COc1c(C(=O)Nc2nccs2)ccc2ccccc12` gave aSyn 5UTR act -172*.
Screening N#C/C(=C(/O)CN1CCCCC1)c1nc(-c2ccc(Cl)cc2)cs1 returned aSyn 5UTR act -110*.
Screening Cc1cc(=O)oc2cc(NC(=O)CCOc3ccccc3)ccc12 returned aSyn 5UTR act -82*.
`CCOC(=O)c1[nH]c(C)c(C(=O)Nc2ccc(C)c(Cl)c2)c1C` gave aSyn 5UTR act -92*.
Screening Cn1ccnc1SCc1cn2ccccc2n1 returned aSyn 5UTR act -105*.
Screening CC(C)(C)c1cc(CCC(=O)NNC(=S)NC(=O)c2ccccc2)cc(C(C)(C)C)c1O returned aSyn 5UTR act 66.
Cc1ccnc(NC(=S)NC(=O)c2ccco2)c1 was read as aSyn 5UTR act -140*.
COc1ccccc1C(=O)N(CCC1CCCN1C)c1nc2ccccc2s1 (stereo not drawn) was read as aSyn 5UTR act -103*.
`O=C(NC(=S)NCC1CCCO1)c1ccc(Cl)cc1` (stereo not drawn) gave aSyn 5UTR act -106*.
Screening CCn1nc(C)c(CNC(=O)Nc2ccc3c(c2)OCO3)c1C returned aSyn 5UTR act -70*.
For Cc1nnc(SCc2ccccc2)nc1-c1ccccc1 the results were aSyn 5UTR act -124*.
`COc1cc(/C=N/Nc2cccc3cccnc23)cc(OC)c1O` gave aSyn 5UTR act -94*.
For COC(=O)c1c(-c2ccc(F)cc2)csc1NC(=O)C1CCCO1 (stereo not drawn) the results were aSyn 5UTR act -85*.
For CSc1nc(-c2ccc(Cl)cc2)nn1C(=O)c1ccco1 the results were aSyn 5UTR act -107*.
Screening Cc1ccccc1CNC(=O)Cc1ccccc1[N+](=O)[O-] returned aSyn 5UTR act -96*.
Screening CCOc1ccc(NC(=O)Nc2cccnc2)cc1 returned aSyn 5UTR act -141*.
COc1cc(C2Nc3ccc4ncccc4c3C3=C2C(=O)CCC3)ccc1O (stereo not drawn) was read as aSyn 5UTR act -102*.
Screening CC(C)(O)C#Cc1ccc(C(=O)NCc2ccccc2F)cc1 returned aSyn 5UTR act -66*.
Cn1cccc1-c1nc2ccc(NC(=O)c3ccco3)cc2[nH]1 was read as aSyn 5UTR act -132*.
`CC(C)N1CCc2c(sc(NC(=O)c3ccc([N+](=O)[O-])o3)c2C(N)=O)C1` gave aSyn 5UTR act 104.
For C#CCSc1nnc(-c2ccc(OC)cc2)o1 the results were aSyn 5UTR act -266*.
Screening COc1cccc(-c2nnc3sc(-c4ccccc4)nn23)c1 returned aSyn 5UTR act -69*.
`CCC(=O)Nc1sc(C(=O)Nc2ccccc2F)c(C)c1C(=O)OC` gave aSyn 5UTR act -64*.
For CCN(CC(=O)Nc1ccc2c(c1)OCCO2)C(=O)/C=C/c1ccc(F)cc1 the results were aSyn 5UTR act -70*.
`Cc1cc(C(=O)Nc2sc(C)c(C)c2C#N)c(C)o1` gave aSyn 5UTR act -65*.
For CC(C)(C)c1ccc(C(O)CCCN2CCC(C(O)(c3ccccc3)c3ccccc3)CC2)cc1 (stereo not drawn) the results were aSyn 5UTR act 111.
For N/C(=N\OC(=O)c1cccc(Br)c1)c1ccncc1 the results were aSyn 5UTR act -138*.
O=C(c1ccccc1)c1cc2cc(Cl)ccc2[nH]1 was read as aSyn 5UTR act -169*.
For O=C(Nc1ccccc1)c1cc2n(n1)C(C(F)(F)F)CC(C1CC1)N2 (stereo not drawn) the results were aSyn 5UTR act -168*.
`O=C(Nc1cnc2sccn2c1=O)c1ccccc1Cl` gave aSyn 5UTR act -180*.
CCCC(=O)c1ccc(N2CCCCC2)c(F)c1 was read as aSyn 5UTR act -126*.
Screening Cc1ccc(C(=O)N=c2sccn2C)cc1S(=O)(=O)N1CCOCC1 returned aSyn 5UTR act -160*.
CC1CCCCN1S(=O)(=O)c1ccc(C(=O)Nc2sccc2C(N)=O)cc1 (stereo not drawn) was read as aSyn 5UTR act -106*.
For CN(c1ccc(O)cc1)c1nc(-c2cccs2)cs1 the results were aSyn 5UTR act -238*.
For Cc1scc(C(=O)N/N=C/c2ccc([N+](=O)[O-])o2)c1C the results were aSyn 5UTR act 85.
For Cc1ccc(-n2nnc(-c3cccnc3Cl)n2)cc1 the results were aSyn 5UTR act -78*.
For CN(C)c1ccc(/C=N/NC(=O)c2ccccc2)cc1 the results were aSyn 5UTR act -120*.
`COc1cccc(-c2nnc(N(C)C(=O)C3CCOC3)s2)c1` (stereo not drawn) gave aSyn 5UTR act -71*.
For CCC(=O)Nc1nc2ccccc2n1Cc1ccc(Cl)cc1 the results were aSyn 5UTR act 72.
For CN1N=C2c3ccccc3CCC2C1c1ccc(Cl)cc1 (stereo not drawn) the results were aSyn 5UTR act -101*.
Cc1cc(C(=O)Nc2ccncc2)ccc1[N+](=O)[O-] was read as aSyn 5UTR act -65*.
O=C(O)c1cc(N/N=C/c2c(O)ccc3ccccc23)ccc1Cl was read as aSyn 5UTR act -66*.
For CCOC(=O)c1sc(NC(=O)c2cc3c(s2)CCC(C)C3)nc1C (stereo not drawn) the results were aSyn 5UTR act -101*.
Screening CNc1nc(-c2ccc3c(c2)CCN3C(=O)c2cccc(F)c2)cs1 returned aSyn 5UTR act -427*.
CC(=O)N(c1ccccc1)c1nnc(-c2cnc(C)cn2)s1 was read as aSyn 5UTR act -83*.
`O=C(c1ccc(-c2ccc([N+](=O)[O-])cc2)o1)N1CCCCC1` gave aSyn 5UTR act -106*.
CCCCC(=O)/C=C/n1c(=S)oc2ccccc21 was read as aSyn 5UTR act -151*.
For Cc1nc(C(F)(F)F)ccc1C(=O)NCC(O)c1ccccc1 (stereo not drawn) the results were aSyn 5UTR act -67*.
`CCCCNc1ncnc2c1cnn2-c1ccccc1` gave aSyn 5UTR act -260*.
Cc1ccc(NC(=O)c2sc(N)nc2C)cc1 was read as aSyn 5UTR act -185*.
For Cc1cccc(NC(=O)c2cc(-c3c(C)cc(C)cc3O)n[nH]2)c1 the results were aSyn 5UTR act -123*.
Screening Cc1cc(C)n(-c2nc(-c3cccc(Cl)c3)cs2)n1 returned aSyn 5UTR act -102*.
Screening Cc1cc2c3c(ccc(C)c3n1)N=CN2c1ccccc1 returned aSyn 5UTR act 54.
`COc1ccc(/C=C/C(=O)c2cc(F)ccc2OC(=O)c2ccccc2)cc1OC` gave aSyn 5UTR act 67.
Screening O=c1[nH]c(=O)n([C@H]2C[C@H](O)[C@@H](CO)O2)cc1C(F)(F)F returned aSyn 5UTR act 77.
`Cc1ccc(C)c(CNC(=O)Nc2ccccc2)c1` gave aSyn 5UTR act -147*.
CCCCOC(=O)Nc1ccc(N(C)C)cc1 was read as aSyn 5UTR act -162*.
Screening N/C(=N\OC(=O)c1ccc(Br)cc1)c1ccncc1 returned aSyn 5UTR act -110*.
For CCOC(=O)c1cccc(NC(=O)c2cncc(Br)c2)c1 the results were aSyn 5UTR act -82*.
`O=C(NCCc1ccccc1)C(=O)Nc1nccs1` gave aSyn 5UTR act -84*.
Screening C/C(=N\Nc1ccccc1)c1cccc(N)c1 returned aSyn 5UTR act -92*.
`COc1cccc(-c2ccc(SCc3ccccn3)nn2)c1` gave aSyn 5UTR act -84*.
